Values joined by “and” are separate entries in the source; they are usually repeats but may differ in a detail not shown here. Identical values can stand only once. Records with an inconclusive call do not appear. Values without a mark were called inactive. Active and inactive are the calls of the source. Calls follow the shape of the dose curve; as a rule, active = well fitted activation curve with a large enough effect; inconclusive = small, poorly fitted or top-dose-only effect, or effect the other way; inactive = flat fitted curve, though single readings scatter.

Pyruvate kinase PKM (Homo sapiens), sequence (P14618 whole entry, looked up, canonical isoform): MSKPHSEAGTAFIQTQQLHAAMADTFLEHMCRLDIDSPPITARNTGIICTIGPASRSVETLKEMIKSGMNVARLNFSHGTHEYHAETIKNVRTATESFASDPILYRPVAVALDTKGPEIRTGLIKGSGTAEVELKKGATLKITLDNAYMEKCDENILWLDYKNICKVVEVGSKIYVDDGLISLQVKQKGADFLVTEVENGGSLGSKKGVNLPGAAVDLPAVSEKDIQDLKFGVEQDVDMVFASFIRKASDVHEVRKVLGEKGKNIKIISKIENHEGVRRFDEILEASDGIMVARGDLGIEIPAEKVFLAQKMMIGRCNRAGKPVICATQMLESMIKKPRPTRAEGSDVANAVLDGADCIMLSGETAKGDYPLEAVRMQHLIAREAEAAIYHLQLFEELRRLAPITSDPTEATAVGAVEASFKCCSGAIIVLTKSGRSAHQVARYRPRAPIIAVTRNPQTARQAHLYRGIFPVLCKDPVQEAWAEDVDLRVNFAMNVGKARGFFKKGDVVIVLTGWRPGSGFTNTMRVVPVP

In this test the target is Pyruvate kinase PKM (Homo sapiens) (UniProt P14618). The test is described as follows: Secondary assay for Activators of Human Pyruvate Kinase M2 isoform. The settings on record: purified hPK-M2, LDH-coupled NADH fluorescence kinetic; series mostly up to 57.5 µM; activation: at the top concentration. From the text:
Confirmatory assay NIH Chemical Genomics Center [NCGC] Matthew G. Vander Heiden, M.D., Ph.D. [Harvard Medical School, 77 Avenue Louis Pasteur, Boston, MA 02115] NCGC Assay Overview: Human pyruvate kinase muscle 2 (hPK-M2)enzyme was supplied as a highly purified (>95% pure) preparation from Harvard Medical School and a secondary assay was used to evaluate compounds. This assay couples the formation of pyruvate from hPK-M2 using lactate dehydrogenase (LDH) and NADH. The depletion of NADH is followed in a fluorescent-based kinetic assay that follows the formation of pyruvate to lactate, as catalyzed LDH (described by Hannaert et al., 2002)1 Pyruvate kinase substrates, PEP and ADP, were present in the assay at 0.1 mM and 4 mM respectively. In this kinetic assay initial rates were determined by following the fluorescence of NADH depletion.
NCGC Assay Protocol Summary: Three uL of substrate mix (final concentration, 50 mM Tris-Cl pH 8.0, 200 mM KCl, 15 mM MgCl2, 0.1 mM PEP, 4.0 mM ADP, and 0.2 mM NADH) was dispensed into black-solid 1536 well plates. 23 nL of compounds were delivered by a pin tool and 1 uL of enzyme mix (final concentrations, 10 nM hPK-M2 and 1 uM of LDH) was added. Plates were immediately placed in ViewLux (Perkin Elmer) and NADH fluorescence was determined at 30 second exposure intervals for between 3 and 6 minutes. Data were normalized to the uninhibited and EC100 activation using known activators such as fructose-bis-phosphate.
On to `C=CCc1cc(F)c(S(=O)(=O)N2CCN(S(=O)(=O)c3ccc4c(c3)OCCO4)CC2)cc1F`, for which the Potency was 2000 nM (active). Same read-out and setting: as for `O=S(=O)(c1cccc(F)c1)N1CCN(S(=O)(=O)c2ccc3c(c2)OCCO3)CC1`, the figure is 1000 nM (active); as for `Cc1cc2c(s1)c1cnn(Cc3c(F)c(F)cc(F)c3F)c(=O)c1n2C`, 398 nM (active). On the same count and under the same terms, under `CCOC(=O)CCc1cc(F)c(S(=O)(=O)N2CCN(S(=O)(=O)c3ccc4c(c3)OCCO4)CC2)cc1F` stands 10000 nM (active); under `O=S(=O)(c1ccc(Cl)cc1)N1CCN(S(=O)(=O)c2ccc3c(c2)OCCO3)CC1`, 1120 nM (active). Still for that read-out and setting: as for `COc1cc(F)c(S(=O)(=O)N2CCCN(S(=O)(=O)c3cccc(N)c3)CC2)c(F)c1`, the figure is 146 nM (active) and 1.16 µM (active).

On to `O=C(O)c1cc(F)c(S(=O)(=O)N2CCN(S(=O)(=O)c3ccc4c(c3)OCCO4)CC2)cc1F`, for which the Potency is 31600 nM (active). The same measure, in the same setting: as for `Cn1c2cc(S(C)=O)sc2c2cnn(Cc3ccccc3F)c(=O)c21` (stereo not given), the figure is 398 nM (active).

With `CC(C)c1cc2c(s1)c1cnn(Cc3ccccc3F)c(=O)c1n2C`, the Potency is 1410 nM (active). Still for that read-out and setting: under `O=S(=O)(c1ccc2c(c1)OCCCO2)N1CCN(S(=O)(=O)c2c(F)cccc2F)CC1` stands 501 nM (active); under `Cc1cc2c(s1)c1cnn(Cc3ccccc3Cl)c(=O)c1n2C`, 562 nM (active); under `C[C@@H]1CN(S(=O)(=O)c2ccc3c(c2)OCCO3)CCN1S(=O)(=O)c1c(F)cccc1F`, 3550 nM (active). On the same count and under the same terms, as for `O=S(=O)(c1ccc2c(c1)OCCO2)N1CCN(S(=O)(=O)c2c(F)ccc(O)c2F)CC1`, the figure is 355 nM (active). Same read-out and setting: under `COC/C=C/c1cc(F)c(S(=O)(=O)N2CCN(S(=O)(=O)c3ccc4c(c3)OCCO4)CC2)cc1F` stands 17800 nM (active). As for `COc1cc(F)c(S(=O)(=O)N2CCN(S(=O)(=O)c3ccc(N)cc3)CC2)c(F)c1`, the Potency is 183 nM (active).

Regarding `O=S(=O)(c1ccc2c(c1)OCCO2)N1CCN(S(=O)(=O)c2ccccc2F)CC1`, the Potency was 316 nM (active). Regarding `Nc1ccc(S(=O)(=O)N2CCN(S(=O)(=O)c3c(F)cccc3F)CC2)cc1`, the Potency is 410 nM (active).

Consider `Cc1cc2c(s1)c1cnn(Cc3ccc(Cl)cc3)c(=O)c1n2C`, for which the Potency is 1120 nM (active). The same measure, in the same setting: under `Cc1ccc(Cn2ncc3c4sc(C)cc4n(C)c3c2=O)cc1` stands 1260 nM (active); under `Cn1c2cc(B(O)O)sc2c2cnn(Cc3c(F)cccc3Cl)c(=O)c21`, 6310 nM (active). Same read-out and setting: as for `Cn1c2cc(Br)sc2c2cnn(Cc3ccc(F)cc3)c(=O)c21`, the figure is 794 nM (active); as for `Cn1c2cc(B(O)O)sc2c2cnn(Cc3ccccc3F)c(=O)c21`, 15800 nM (active). As to `COC(=O)c1cc2c(s1)c1cnn(Cc3ccccc3F)c(=O)c1n2C`, the Potency was 355 nM (active).

As to `COc1cccc(Cn2ncc3c4sc(B(O)O)cc4n(C)c3c2=O)c1`, the Potency is 17800 nM (active). Consider `Cn1c2cc(Br)sc2c2cnn(Cc3c(F)cccc3Cl)c(=O)c21`, for which the Potency was 794 nM (active). On the same count and under the same terms, as for `Cc1cc2c(s1)c1cnn(Cc3ccc(F)cc3F)c(=O)c1n2C`, the figure is 178 nM (active); as for `COc1cccc(S(=O)(=O)N2CCN(S(=O)(=O)c3ccc4c(c3)OCCO4)CC2)c1`, 562 nM (active). Still for that read-out and setting: under `Cn1c2cc([N+](=O)[O-])sc2c2cnn(Cc3ccccc3F)c(=O)c21` stands 251 nM (active). The same measure, in the same setting: under `Cc1cc2c(s1)c1cnn(Cc3c(F)cccc3F)c(=O)c1n2C` stands 141 nM (active); under `COc1cc(F)c(S(=O)(=O)N2CCCN(S(=O)(=O)c3ccc4c(c3)OCCO4)CC2)c(F)c1`, 58 nM (active); under `Cc1cc2c(s1)c1cnn(Cc3c(F)cccc3Cl)c(=O)c1n2C`, 158 nM (active). For the molecule `Cn1c2cc(C(=O)O)sc2c2cnn(Cc3ccccc3F)c(=O)c21`, the Potency is 8910 nM (active). Regarding `Cc1ccc(C)c(OC2=NS(=O)(=O)c3ccccc32)c1`, the “activation” value is -6.5%. `Nc1cccc(S(=O)(=O)N2CCN(S(=O)(=O)c3ccc4c(c3)OCCO4)CC2)c1`: the Potency was 146 nM (active). Still for that read-out and setting: as for `COc1cc(F)c(S(=O)(=O)N2CCN(S(=O)(=O)c3ccc4c(c3)OCCO4)CC2)c(F)c1`, the figure is 562 nM (active); as for `O=S(=O)(c1ccc(F)cc1)N1CCN(S(=O)(=O)c2ccc3c(c2)OCCO3)CC1`, 199 nM (active); as for `Cc1cc2c(s1)c1c(C)nn(Cc3ccc(F)cc3)c(=O)c1n2C`, 2820 nM (active). The same measure, in the same setting: under `O=C(N1CCc2ccc(S(=O)(=O)N3CCN(S(=O)(=O)c4ccc5c(c4)OCCO5)CC3)cc2C1)C(F)(F)F` stands 1120 nM (active). Same read-out and setting: as for `Cc1cc2c(s1)c1cnn(Cc3ccc(C)c(F)c3F)c(=O)c1n2C`, the figure is 141 nM (active). For `Cn1c2cc(C#N)sc2c2cnn(Cc3ccc(F)cc3)c(=O)c21`, the Potency is 282 nM (active).
